Assay outcomes as filed in PubChem.
Shown are actives, neighbours in structure and some others; about 11% of the full set was active somewhere.
USP28 inh: blocks human USP28 ubiquitin-rhodamine cleavage; 3% of 47,000 active; inhibition, % at 25 µM; AID 1645857; Q96RU2; purified USP28, Ub-rhodamine cleavage fluorescence, 30 min
USP17 inh: human USP17-like deubiquitinase inhibition; A8MUK1; purified USP17, Ub-rhodamine cleavage fluorescence, 3 h; inhibition, % at 50 µM; 6.5% of 47,000 active
USP30 block: human USP30 deubiquitinase inhibition; AID 1645860; 5.3% of 47,000 active; Q70CQ3; purified USP30, Ub-rhodamine cleavage fluorescence; inhibition, % at 25 µM
Target sequence (Q70CQ3 whole entry, looked up): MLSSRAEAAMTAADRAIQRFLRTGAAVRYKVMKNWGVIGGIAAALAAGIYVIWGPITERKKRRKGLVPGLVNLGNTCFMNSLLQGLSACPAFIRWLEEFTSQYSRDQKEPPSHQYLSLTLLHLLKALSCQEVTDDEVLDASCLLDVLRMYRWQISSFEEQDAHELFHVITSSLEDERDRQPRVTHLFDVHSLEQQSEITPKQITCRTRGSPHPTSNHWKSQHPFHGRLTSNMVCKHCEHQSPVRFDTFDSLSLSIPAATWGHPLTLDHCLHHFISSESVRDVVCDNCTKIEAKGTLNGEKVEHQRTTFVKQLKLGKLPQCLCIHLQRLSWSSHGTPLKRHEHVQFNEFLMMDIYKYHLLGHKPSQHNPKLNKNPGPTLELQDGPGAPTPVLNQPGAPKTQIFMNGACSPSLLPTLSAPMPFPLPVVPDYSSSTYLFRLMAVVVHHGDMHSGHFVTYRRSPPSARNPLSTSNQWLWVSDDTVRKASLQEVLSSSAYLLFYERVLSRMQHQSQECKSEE
* marks the source's active call; other numbers are inactive results; i = inactive; x = no result given. Rule as the data show it: active = inhibition above about 30%; inactive = the rest.

SMILES	USP28 inh	USP17 inh	USP30 block
CC(NS(=O)(=O)c1cccc(Cl)c1)C(=O)O (stereo not drawn)	1.0	-0.4	30.3*
COc1cc(OC)c2c(=O)cc(-c3ccccc3)oc2c1OC	3.5	1.0	36.8*
CC(=O)Nc1ccc(-n2cnc(C(=O)N3CCCCCC3)c2)nc1	-2.0	-5.8	-0.6
Cc1ccc(NC(=O)CC2C(=O)N(C3CCCC3)c3nc4ccccc4n32)cc1 (stereo not drawn)	3.8	19.9	26.3
CCCCN1CC(C(=O)Nc2ccc(C(=O)Nc3ccc(Cl)cc3)cc2)CC1=O (stereo not drawn)	18.2	20.7	63.6*
CC(C)C[C@H](NC(=O)OC(C)(C)C)C(=O)N1CCC(C(=O)NCC2CCC(C(=O)O)CC2)CC1 (stereo partly drawn)	6.5	x	10.4
O=C(Cn1c(=O)c2ccccc2n(CC(=O)Nc2cc(Cl)cc(Cl)c2)c1=O)NCc1ccco1	17.0	29.7	39.5*
Cc1ccnc(NC(=O)c2cc(-c3cccnc3)n(-c3ccccc3)n2)c1	-16.9	-10.3	0.1
COc1ccc(S(=O)(=O)N2CCCCCC2)cc1C(=O)Nc1ccc2[nH]c(=O)[nH]c2c1	47.4*	30.2*	49.8*
O=C(COC(=O)c1ccc(Cl)cc1)Nc1ccc2[nH]c(=O)[nH]c2c1	31.0*	14.4	74.0*
O=S(=O)(c1ccc(F)cc1)N1CCC2(CC1)COCCN(Cc1ccncc1)C2	-6.7	-5.5	-1.0
CSc1ccc(CNCc2c(C(=O)O)n(Cc3ccccc3)c3cc(C)ccc23)cc1	43.6*	23.8	58.0*
COc1ccc(-c2nc(-c3ccc(OC)cc3)c(S(=O)(=O)CC(=O)Nc3ccc(F)cc3)[nH]2)cc1	-18.8	-1.6	30.0*
O=C(O)c1c(CNCc2cccnc2)c2ccccc2n1Cc1ccc(F)cc1Cl	-2.4	9.0	-6.9
Cc1nc(C2CCN(C(=O)Cc3ccccc3)CC2)ncc1C(N)=O	5.1	9.5	-0.4
O=C1CC(c2ccc(Cl)cc2)Cc2nc(N3CCN(c4ccccn4)CC3)ncc21 (stereo not drawn)	-1.3	-0.1	-5.0
COc1ccc2scc(N3CCC4(CC3)OCCO4)c(=O)c2c1	-6.2	-2.7	-24.9
COCc1cc(C)nc2sc3c(c12)NC(c1ccc(NC(C)=O)cc1)N(Cc1ccccc1)C3=O (stereo not drawn)	6.1	53.0*	71.7*
COc1cccc(C(=O)N2c3ncnn3C(c3ccccc3)CC2c2ccccc2)c1 (stereo not drawn)	-0.6	4.5	24.4
COC(=O)c1cc2sccc2n1CC(=O)Nc1ccc(OC)c(OC)c1OC	6.5	-2.6	-55.6
O=C(C1CCOC1)N1CCC2(CC1)CN(c1ncccn1)c1ccccc12 (stereo not drawn)	-9.3	-11.7	-10.3
CN(Cc1ccccc1)C(=O)Cn1cnc2c(cnn2C)c1=O	-13.1	1.3	-3.6
Cc1nn(-c2ccc3nncn3n2)c2c1C(c1ccc(C(C)C)cc1)CC(=O)N2 (stereo not drawn)	16.3	18.9	44.9*
CC1(C(=O)NC2CCCCCC2)Cc2ccccc2C(=O)N1CCN1CCOCC1 (stereo not drawn)	11.1	18.8	35.4*
CCc1ccccc1N(CC(=O)Nc1ccc(S(=O)(=O)N2CCOCC2)cc1)S(=O)(=O)c1ccccc1	-8.3	-35.9	-24.0
SMILES	USP28 inh	USP17 inh	USP30 block
COc1ccc(CCc2nnc(-c3cnc4onc(C5CC5)c4c3)o2)cc1	2.9	14.2	4.5
CC(=O)Nc1cc2ccccc2nc1C1CCNCC1	-9.2	-12.4	-44.9
COc1ccc(NC(=O)c2ccco2)cc1NC(=O)COc1ccc(Cl)cc1Cl	-0.1	-2.4	-5.5
Cc1cc(Nc2cccc(C(=O)Nc3ccccc3C)c2)n2nc(-c3cccnc3)nc2n1	25.0	8.0	46.1*
O=C(Cn1cc(C(=O)c2ccccc2)c(=O)c2cc3c(cc21)OCCO3)Nc1ccc2c(c1)OCO2	4.7	-0.6	-29.6
Cc1cccc2c(=O)c3c([nH]c12)CCN(CC(=O)NCc1ccccc1)C3	-27.7	-167.2	-153.7
COc1ccccc1-c1ccnc2nc(N3CCOCC3)[nH]c(=O)c12	-2.9	-6.2	-25.2
CC(C)[C@H](NC(=O)[C@H](Cc1c[nH]c2ccccc12)n1c(=O)[nH]c2ccccc2c1=O)C(=O)NCC1CCC(C(=O)O)CC1 (stereo partly drawn)	-8.1	-7.0	-5.4
Cn1nc(C(=O)N2CCC(c3ccccc3)C2)c2c1-c1ccsc1CC2 (stereo not drawn)	29.4	45.7*	32.2*
COc1ccc(-c2noc(CC(=O)Nc3ccccc3OC)n2)cc1	5.8	0.2	17.3
O=C(NCCn1ccc2ccccc21)c1cc2ccccc2oc1=O	-6.6	68.4*	14.0
O=C(CC1CCCC1)Nc1cc(F)c2nc(N3CCOCC3)ccc2c1	5.3	20.5	-35.2
CCn1cc2c(n1)C(COC)CN(C(=O)c1cc(C)nn1CC)C2 (stereo not drawn)	24.8	64.5*	54.4*
Cc1ccc(Cn2nc(C)c3cc(C(=O)NC4=NCCS4)sc32)cc1	-15.6	-8.5	-18.4
Cc1cc(C)c(NC(=O)C23CCC(=O)N2c2ccccc2S3)c(C)c1 (stereo not drawn)	-5.3	x	-57.6
O=C(COc1ccc(C(=O)OCc2csc(-c3ccccc3)n2)cc1)Nc1cccc(C(F)(F)F)c1	9.4	30.6*	33.0*
COCCNC(=O)CN1C(c2ccccc2)=CC(c2ccccc2)n2nnnc21 (stereo not drawn)	-9.3	-13.3	-14.4
C=C1C=C(NCCOC)n2nc3nc(C)cc(C)c3c2N1	x	-46.5	x
CN1CCN(c2ccc(-c3nc(-c4ccc(F)cc4)no3)nn2)CC1	0.7	5.6	11.1
O=C(NC1CCCC1)c1cn(Cc2ccccc2)nc1-c1cccnc1	11.5	7.8	37.9*
Cc1ccc(C)c(N2CCN(C(=O)C3CCN(c4cnc5nccnc5c4)CC3)CC2)c1	-146.5	-179.6	i
CC1CCCN(C(=O)c2cn(-c3cc(N4CCCCC4)ncn3)cn2)C1 (stereo not drawn)	13.2	5.6	8.4
CCc1ccccc1-n1nnnc1SCC(=O)NCCc1c[nH]c2cc(OC)ccc12	23.7	25.0	-9.4
Cc1ccc(C)c(NC(=O)CCC(=O)OCC(=O)c2ccc(Cl)cc2)c1	3.5	6.4	19.4
O=C(Nc1ccccc1-c1cnn(-c2ccccc2)c1)c1ccccc1Cl	20.1	x	41.0*
SMILES	USP28 inh	USP17 inh	USP30 block
O=C(Nc1cccnc1)C1c2ccccc2C(=O)N(C2CCCC2)C12CCCCC2 (stereo not drawn)	5.3	20.6	17.7
COc1ccc(CNC(=O)CN2C(=O)CC(c3ccccc3)=Nc3ccccc32)cc1	-3.0	82.8*	0.3
Cc1noc(-c2ccc(N3CCCC(C(=O)NCc4ccc(F)cc4)C3)nc2)n1 (stereo not drawn)	16.4	57.9*	28.0
CCC(=O)Nc1cccnc1-c1ccc(C(=O)Nc2ccc3c(c2)OCO3)cc1	40.0*	x	4.9
Cn1nc(C2CCN(C(=O)COc3ccccc3F)CC2)c2nccnc21	-6.0	-8.6	-5.2
COc1cc2[nH]c(=O)n(Cc3ccc(C(=O)N4CCN(C5CCCCC5)CC4)cc3)c(=O)c2cc1OC	-1.6	18.3	33.2*
Cc1nc(C)c(-c2nc(-c3ccc4c(c3)[nH]c(=O)n4C3CCCC3)no2)s1	-102.1	-10.7	-334.1
Cc1cc(C(=O)N2CCCC(c3[nH]ncc3C)C2)c2c(C)noc2n1 (stereo not drawn)	-1.6	3.5	0.8
CC(C)Cc1nc2sc3c(SCC(=O)N4CCCCC4)ncnc3c2c2c1CCC2	25.5	1.7	15.3
Cc1cc(Nc2cccc(C(=O)Nc3ccccc3)c2)n2nc(-c3cccnc3)nc2n1	9.2	28.2	20.9
O=C(Cn1c(=O)n(Cc2ccc(F)cc2)c(=O)c2ncccc21)NCc1ccc(F)cc1	-8.4	x	-56.3
CN1CCC(c2nnc3n2CCN(C(=O)c2ccc4c(c2)CCCC4)CC3)CC1	-3.8	4.4	-6.4
O=C(CCn1c(=O)c2ccccc2n(Cc2ccccc2F)c1=O)NCc1ccco1	-12.7	-3.4	-25.9
